Assay results as given in PubChem BioAssay AID485364 (National Center for Advancing Translational Sciences (NCATS), 2010).
Screen size: about 360,000 compounds; about 11,000 (3.1%) were called active. Where a call stands in place of a potency, no number is given. Roughly 4% stayed inconclusive and do not appear here. Calls come from the whole dose curve; as a rule, active = well fitted inhibition curve with a large enough effect; inconclusive = small, poorly fitted or top-dose-only effect; inactive = no such curve, though single readings can be large or run the other way. This excerpt belongs to a sample that is enriched for actives.

Target: Schistosoma mansoni thioredoxin glutathione reductase (TGR) (UniProt Q962Y6)
Experiment: qHTS Assay for the Inhibitors of Schistosoma Mansoni Peroxiredoxins; note: nearly all actives have a fitted effect of over 60% in size
Settings: purified TGR, DTNB reduction, TNB absorbance 405 nm; series mostly up to 114 µM
Description: Schistosomiasis is a major neglected tropical disease that currently affects over 200 million. It is caused by different species of flatworms, such as Schistosoma mansoni. Over the last century, drugs to treat the disease have evolved from potassium antimonyl tartrate, artemisinin, oxamniquine, to praziquantel, with praziquantel remaining the universally-used single drug of choice over the past three decades. However, transmission rates have changed little with praziquantel, and there is evidence for the development of drug resistant parasites. Because there is currently no suitable alternative therapy available, there is an urgent need to identify new targets and drugs for schistosomiasis treatment. Thioredoxin glutathione reductase (TGR), one uniquely positioned S. mansoni enzyme, has been identified as a major component of the worms' distinct and compressed antioxidant "firewall". TGR is a multifunctional enzyme that catalyzes the interconversion between reduced and oxidized forms of both glutathione (GSH) and thioredoxins, thus making it an attractive new antiparasitic target. Recently, a quantitative high-throughput screen of the NIH Molecular Libraries Small Molecule Repository (MLSMR, ~71K at the time of the screen in 2007) was performed using an assay that targeted both TGR and peroxiredoxin2 (Prx2, an H2O2-reducing enzymatic component of the S. mansoni redox "firewall") by following the decrease of NADPH fluorescence. […] Additional mechanistic link between exogenous NO donation and parasitic injury for the oxadiazole-2-oxide class of compounds was also expanded and better defined. Although the screen addressed both TGR and Prx2, the assay required post-screen target deconvolution for further characterization of the actives. In addition, the fluorescence assay was also subject to fluorescence interference from compound library members. We have developed a 1536-well-based kinetic HTS assay to address TGR alone. The assay followed the reduction of 5, 5'-dithiobis (2-nitrobenzoic acid) (DTNB) (Ellman's reagent) by NADPH and measured the increase in absorbance at 412 nm of the reaction product, TNB. […] This assay format can be used to screen the current MLSMR collection (with >300K compounds available) to find novel TGR inhibitors. Furoxan is a good choice to serve as a positive control in the primary HTS assay.
Three microliters of reagents (100 uM NADPH and 20 nM TGR or 100 uM NADPH as no-enzyme control) were dispensed into 1,536-well black clear-bottomed plates. Compounds (23 nL) were transferred via Kalypsys pin tool equipped with 1536-pin array (10 nL slotted pins, V&P Scientific, San Diego, CA). The plates were then be incubated for 15 min at room temperature, and 1 uL aliquot of 500 uM NADPH were added, immediately followed by a 1 uL aliquot of 15 mM DTNB to start the reaction. The plate was transferred to a ViewLux high-throughput CCD imager (Perkin-Elmer, Wellesley, MA) where kinetic measurements of the TNB absorbance were acquired using a 405 excitation filter. Throughout the screen, reagent bottles and all liquid lines were made light-tight to minimize reagent degradation. All screening operations were performed on a fully integrated robotic system (Kalypsys, San Diego, CA) containing one RX-130 and two RX-90 anthropomorphic robotic arms (Staubli, Duncan, SC). Library plates were screened starting from the lowest and proceeding to the highest concentration, and a "double-dipping" step of the highest concentration was required to access higher concentrations of compounds. Vehicle-only plates, with DMSO being pin-transferred to the entire column 5-48 compound area, were inserted uniformly at the beginning and the end of each library in order to monitor for and record any shifts in the background, which can be affected by reagent dispensers or loss in enzyme activity overtime. […]
Potency is the fitted concentration of half-maximal effect.

Structure (SMILES) | Potency | activity change, negative = inhibition
CC(C)CNC(=O)COC(=O)/C=C/c1ccco1 | inactive | –
COc1ccc(-c2noc(CCC(=O)N(C)c3ccccc3C)n2)cc1 | inactive | –
COc1ccc(CCNC(=O)CCCCn2c(=O)c3ccccc3n(Cc3ccccc3C)c2=O)cc1OC | inactive | –
O=C(OCC#CCSc1nnc(-c2ccncc2)o1)c1sc2ccccc2c1Cl | inactive | –
CCOc1ccc(OCC)c(NC(=O)c2cc(C)nc3c2c(C)nn3-c2cccc(Cl)c2C)c1 | inactive | –
Cc1ccc2oc(=O)c3cnn(CC(=O)N4CCN(c5cccc(Cl)c5)CC4)c3c2c1 | inactive | –
COc1cc(OC)cc(C(=O)OCC(=O)Nc2sccc2C(N)=O)c1 | inactive | –
COc1cccc2c1cc1c(=O)n(CC(=O)N3CCN(c4cccc(Cl)c4)CC3)nc(C)n12 | inactive | –
CCOC(=O)c1cccc(NS(=O)(=O)c2cn(C)c(C)n2)c1 | inactive | –
NC(=O)c1ccsc1NC(=O)c1ccco1 | 44.7 µM (active) | –
CNC(=O)CN1C(=O)c2cccnc2Sc2ccccc21 | inactive | –
COc1cc(NS(=O)(=O)c2ccc(NC(=O)c3ccc(S(=O)(=O)N4CCCCC4)cc3)cc2)ncn1 | inactive | –
CC(CCc1ccccc1)NC(=O)c1cnc(Cl)c(Cl)c1 (stereo unspecified) | inactive | –
CC(C)OC(=O)CN1CCN(c2ccc(Cl)cc2)CC1 | inactive | –
O=C1CSC(=S)N1/N=C/c1ccc(O)c([N+](=O)[O-])c1 | 3.55 µM (active) | –
Cc1ccc2sc(N(CCN(C)C)C(=O)/C=C/c3cccs3)nc2c1C | inactive | –
COc1ccc(OC)c(-c2nc(C(N)=O)c3c(n2)n(-c2ccc4c(c2)OCO4)c(=O)n3C)c1 | inactive | –
CC(=O)c1cc(-c2ccccc2)[nH]c1N1CCCC1 | 50.1 µM (active) | –
CC(=O)Nc1cccc(NC(=O)CSc2cn(CC(=O)N3CCCC3)c3ccccc23)c1 | inactive | –
Cc1ccc(-c2cc(C(=O)NC3CCN(Cc4ccccc4)CC3)c3ccccc3n2)cc1 | inactive | –
O=C(Cn1ncc2c3ccccc3n(Cc3ccccc3)c2c1=O)NCc1ccccn1 | inactive | –
Cc1cc(C)c(/C=C/c2onc(C)c2S(=O)(=O)N2CCC(C(=O)Nc3ccc(Cl)cc3C)CC2)c(C)c1 | inactive | –
COC(=O)C1=C(O)/C(=C/c2ccc(OCC(=O)Nc3ccccc3)cc2)N=C1C | inactive | –
C/C(=N/OC(=O)c1c(-c2c(F)cccc2Cl)noc1C)c1cnccn1 | inactive | –
O=C(Cn1cc(SCc2cccc(Cl)c2)c2ccccc21)N1CCCCC1 | inactive | –
O=C(Nc1ccc(F)cc1F)c1ccc2c(=O)n3c(nc2c1)CCCCC3 | inactive | –

Structure (SMILES) | Potency | activity change, negative = inhibition
c1ccc(-n2nnnc2N2CCOCC2)cc1 | inactive | –
CSc1nc(=O)c2c(n1C)NC(=O)CC2c1ccccc1OC(C)C (stereo unspecified) | inactive | –
COc1ccc(CNC(=O)Cc2coc3ccc(C(C)C)cc23)cc1 | inactive | –
O=C(CSc1nnc2scc(-c3ccc(F)cc3)n12)NCc1ccco1 | inactive | –
Cc1noc(/C=C/c2ccco2)c1S(=O)(=O)N1CCC(C(=O)N2CCc3ccccc32)CC1 | 44.7 µM (active) | –
Cc1ccc(S(=O)(=O)NCc2nc3nc(C)cc(C)n3n2)cc1 | inactive | –
CCN(CC)CCNC(=O)CN1N=C(c2ccc(OC)cc2)CCC1=O | inactive | –
Cn1nccc1C(=O)NC1CCCc2c1cnn2-c1ccccc1F (stereo unspecified) | inactive | –
Cc1ccc(OCC(=O)Nc2ccccc2C(=O)NC2CC2)cc1C | 35.5 µM (active) | –
C=CCn1c(SCC(=O)NC(=O)Cc2ccccc2)nc2ccccc2c1=O | 89.1 µM (active) | –
O=C(CSCc1ccccc1)Nc1ccccc1 | inactive | –
COc1cc(-c2noc(-c3ccc(N4CCCC4)c([N+](=O)[O-])c3)n2)cc(OC)c1OC | inactive | –
Cc1ccc(NC(=O)c2oc3ccc(S(=O)(=O)N4CCCCC4)cc3c2C)cc1Cl | inactive | –
CCCCNc1ccc(-c2nc(-c3ccncc3)no2)cc1[N+](=O)[O-] | inactive | –
CCCCn1c(N)c(N(CC)C(=O)/C=C/c2ccco2)c(=O)[nH]c1=O | 22.4 µM (active) | –
COC(=O)c1ccc(-c2c(-c3ccccc3)ncc3cc(OC)c(OC)cc23)cc1 | 14.1 µM (active) | –
N#Cc1ccccc1Cn1cnc2nc3c(cc2c1=O)CCCC3 | inactive | –
COc1ccc(C(=O)NC2CCCc3c2cnn3-c2cccc(C)c2C)c(OC)n1 (stereo unspecified) | inactive | –
CO/N=C(\C(=O)N[C@@H]1C(=O)N2C(C(=O)O)=C(COC(C)=O)CS[C@H]12)c1csc(N)n1 (stereo in doubt) | inactive | –
CCOc1cccc(NC(=O)c2ccc(F)c(S(=O)(=O)N(CC)c3cccc(C)c3)c2)c1 | inactive | –
CCC(c1nnnn1Cc1ccco1)N(Cc1cc2cc(OC)ccc2[nH]c1=O)C1CCCCC1 (stereo unspecified) | 12.6 µM (active) | –
O=C(O)CN(Cc1ccco1)S(=O)(=O)c1ccccc1 | – | -3.68% [at 11.4 µM] (inactive)
Cc1c(C(=O)O)cccc1-n1c(C)cc(/C=C2\C(=O)NC(=O)N(c3ccc4c(c3)OCO4)C2=O)c1C | 14.1 µM (active) | –
Cc1cc(C)cc(NC(=S)NCCCN2CCOCC2)c1 | inactive | –
Cc1ccccc1CS(=O)(=O)CC1Nc2ccc(C(=O)NCc3ccc(Cl)cc3)cc2NC1=O (stereo unspecified) | inactive | –
CCOc1ccc(N2C(=O)CC(N(CCc3ccc(OC)c(OC)c3)C(=S)Nc3ccccc3)C2=O)cc1 (stereo unspecified) | inactive | –

Structure (SMILES) | Potency | activity change, negative = inhibition
O=S(=O)(c1ccc(Br)cc1)c1nnn2c1nc(N1CCOCC1)c1sccc12 | inactive | –
CCC1=Nc2cc(C(=O)NCCCN3CCOCC3)ccc2Sc2ccc(Br)cc21 | inactive | –
CSc1nc(-c2ccccc2Cl)nc2c1Cc1c(CO)cnc(C)c1O2 | inactive | –
O=C(O)CCS(=O)(=O)c1ccc(-c2ccccc2)cc1 | inactive | –
Cn1c(C(=O)Nc2cccc(C(F)(F)F)c2)cc2c(=O)n3ccccc3nc21 | inactive | –
COC(=O)c1ccccc1NS(=O)(=O)c1ccc2c(c1)CCCN2C(C)=O | inactive | –
CCc1ccc(N2C(=O)CN(S(=O)(=O)CC)CC2(C)C(=O)NC2CCCCC2)cc1 (stereo unspecified) | inactive | –
Cc1cc(C)cc(NS(=O)(=O)c2cc3c(cc2C)NC(=O)CO3)c1 | inactive | –
CON(C)S(=O)(=O)c1ccc2c(c1)NC(=O)C1CCCN21 (stereo unspecified) | 12.6 µM (active) | –
Cc1cc(C)cc(C(=O)NC2C(=O)N3C(C(=O)O)=C(CSc4nnc(C)s4)CSC23)c1 (stereo unspecified) | 5.01 µM (active) | –
O=C(Nc1ccccc1N1CCCCC1)c1ccc2nccnc2c1 | 79.4 µM (active) | –
CC(C)c1cc(CN2CCOCC2)cc(C(C)C)c1O | 3.98 µM (active) | –
CCOC(=O)c1cc(NC(=O)c2ccc(F)cc2)c(=O)n2c1oc1ccccc12 | inactive | –
CC(=O)Nc1ccc(S(=O)(=O)N2CCN(c3ccccc3)CC2)cc1 | inactive | –
O=C(c1cccc(S(=O)(=O)Nc2ccccc2Cl)c1)N1CCN(C(=O)c2ccco2)CC1 | 31.6 µM (active) | –
COc1ccc(N=C2SC(C(=O)Nc3ccc(F)cc3)CC(=O)N2C)cc1 (stereo unspecified) | inactive | –
CCOc1ccc(CCNC(=O)Cn2nc(CC)n3c(cc4sc(CC)cc43)c2=O)cc1OCC | inactive | –
Cc1cc2nc(-c3ccc(NC(=O)c4cc5ccccc5o4)cc3)oc2cc1C | inactive | –
CCOc1ccc(NC(=O)Cn2c(=O)n(CCCC(=O)NCc3ccc4c(c3)OCO4)c(=O)c3ccccc32)cc1 | inactive | –
Cc1ccc(Nc2c(-c3ccc(N(C)C)cc3)nc3nc[nH]n23)cc1 | inactive | –
Cc1ccc2nc3c(cc(C(=O)NC4CCCCC4)c(=N)n3C(C)C)c(=O)n2c1 | inactive | –
COc1ccc(-c2nc3sc(CCNS(=O)(=O)c4ccc(F)c(C)c4)c(C)n3n2)cc1 | inactive | –
O=C(c1ccco1)N1CCN(C(=O)c2ccc(COc3ccc(F)cc3)o2)CC1 | 44.7 µM (active) | –
O=C(CCl)Nc1ccc(Sc2ccc(NC(=O)CCl)cc2)cc1 | 2.82 µM (active) | –
Cc1ccc(S(=O)(=O)c2nc(-c3ccco3)oc2SCC(=O)Nc2ccc(F)cc2)cc1 | inactive | –
O=C(NCc1ccccc1Cl)c1cccn1-c1nnc(N2CCCCC2)s1 | inactive | –

Structure (SMILES) | Potency | activity change, negative = inhibition
CCO[C@H]1OC(C(=O)O)=C[C@@H](C2CCCCC2)[C@@H]1CCCO | inactive | –
CN(C)S(=O)(=O)c1ccc(C(=O)N(Cc2cccnc2)c2nc3c(F)cc(F)cc3s2)cc1 | inactive | –
COc1ccc(NC(=O)C2CCN(c3ccc(Sc4ccc(C)cc4)nn3)CC2)c(OC)c1 | inactive | –
COc1cc(OC)cc(C(=O)Nc2ccc3nc(Nc4cccc(C(F)(F)F)c4)cc(C)c3c2)c1 | inactive | –
COc1ccc(OC)c(NC(=O)CN2CCCN(Cc3cc(C)ccc3C)S2(=O)=O)c1 | inactive | –
Cc1ccc(C)c(Oc2c(C(F)(F)F)oc3c(CN4CCN(C)CC4)c(O)ccc3c2=O)c1 | inactive | –
CCOC(=O)c1ccc(CSc2nnc3cc(C)c4ccccc4n23)cc1 | inactive | –
Cc1ccc(CNS(=O)(=O)c2ccc(C(=O)N(C)C)s2)cc1 | inactive | –
Cc1ccc(C)c(N2CCN(CCCNC(=O)Nc3ccc(Cl)cc3)CC2)c1 | inactive | –
COc1cc(CNCCSc2nnnn2C)ccc1OCc1ccc(Cl)cc1Cl | inactive | –
CC1(C)CC(=O)C/C(=N\NC(=O)c2cccs2)C1 | inactive | –
CCCCc1nn2c(=O)cc(COC(=O)c3ccc(NC(=O)c4ccccc4C)cc3)nc2s1 | inactive | –
CCn1c(COc2ccc(OC)cc2)nnc1SCC(=O)Nc1cc(OC)ccc1OC | inactive | –
Cc1ccc(S(=O)(=O)N2CCC(C(=O)N[C@@H](C)C(=O)NCc3ccco3)CC2)cc1 | inactive | –
O=Cc1c(N2CCN(c3cccc(Cl)c3)CC2)nc2ccccn2c1=O | inactive | –
CCCCOC(=O)c1ccc(N2C(=O)CC(N3CCN(C/C=C/c4ccccc4)CC3)C2=O)cc1 (stereo unspecified) | inactive | –
Cc1[nH]n(C)c(=O)c1C(=O)c1c(-c2c(Cl)cccc2Cl)noc1C | 25.1 µM (active) | –
CCOc1ccccc1N(CC)C(=O)Nc1cn(C)c(=O)c2ccccc12 | inactive | –
COc1ccc(C(=O)c2oc3ccc(Br)cc3c2NC(C)=O)cc1 | inactive | –
CC(C)Cn1c(=O)c2ccccc2n2c(CCC(=O)N3CCN(c4cccc(Cl)c4)CC3)nnc12 | inactive | –
C/C(=N\NC(=O)c1ccc2ccccc2c1)c1cccnc1 | inactive | –
COc1cc(NC(=O)Nc2ccc(C)cc2)cc([N+](=O)[O-])c1 | inactive | –
CCOc1ccccc1-n1c(SCC(=O)NCc2ccco2)nnc1-c1ccncc1 | 44.7 µM (active) | –
